Vaccinia Venus = qHTS for Stage-Specific Inhibitors of Vaccinia Orthopoxvirus: Venus Reporter Primary qHTS; Vaccinia virus Venus reporter expression, fluorescence; hit rate 0.46% among 330,000; Potency, µM (doses to about 36.5 µM), usual class: inhibitors; AID 720580, 2013; calls by dose curve; tested in A549 cells; further: nearly all actives have a fitted effect of over 30% in size
HCV inh = qHTS Assay for Inhibitors of Hepatitis C Virus (HCV); Huh7.5.1 HCVcc-Cre infection, luciferase reporter, 44 h; Potency, µM (highest dose often 41.8 µM), hits mostly inhibitors; hit rate 3.4% among 340,000; active means well fitted inhibition curve with a large enough effect; inconclusive means small, poorly fitted or top-dose-only effect, or another doubt; inactive means no such curve, though single readings can be large or run the other way
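Cells seeded at 1,000/well and cultured 4 h, then compounds added followed by HCVcc-Cre virus (~0.5 moi). After 44 h further culture, luciferase substrate was added, plates held 15 min at room temperature, and luminescence read for 15 sec.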
Vaccinia mCherry = qHTS for Stage-Specific Inhibitors of Vaccinia Orthopoxvirus: mCherry Reporter Primary qHTS; Potency, µM (series often up to 36.5 µM), usual class: inhibitors; AID 720579, 2013; hit rate 0.63% among 310,000; Vaccinia virus mCherry reporter infection, fluorescence; calls by dose curve; tested in A549 cells; further: nearly all actives have a fitted effect of over 35% in size
A number is an active result; - = inactive; ? = inconclusive; . = not tested or not shown; ! = not confirmed by another sample; [ ] = remark or other dose. In the library only some 3.3% were active in any assay of this set; here they are far more common.

SMILES	Vaccinia Venus	HCV inh	Vaccinia mCherry
CCN(CC)S(=O)(=O)c1ccc(C)c(NC(=S)N2CCN(c3ccccn3)CC2)c1	-	22µM	-
O=C(C[N+]1(CC(O)c2ccccc2)CCCCC1)c1ccccc1 (stereo not drawn)	-	.	-
COc1ccc2cc1Oc1ccc(cc1)C[C@H]1c3c(cc4c(c3Oc3cc5c(cc3OC)CCN(C)[C@@H]5C2)OCO4)CCN1C	-	14µM	-
CC(C)C(NC(=O)c1ccco1)C(=O)NCc1ccc(C(=O)O)cc1 (stereo not drawn)	-	-	-
CC(=O)c1ccc2noc(-c3ccc(C)cc3)c2c1	.	-	.
CC(=O)Nc1cc(C(=O)N2CCCC(C)C2)cc2ncn(CCc3ccccn3)c12 (stereo not drawn)	-	.	-
O=C(O)C(S)[C@@H](S)C(=O)O (stereo partly drawn)	-	.	-
CC(=O)c1ccc(NC(=O)CSc2cn(CC(=O)N(C(C)C)C(C)C)c3ccccc23)cc1	-	.	-
COc1cccc(CN2CCCC(c3nc(-c4ccncc4)ncc3-c3ccccc3C)C2)c1O (stereo not drawn)	-	.	-
O=C(O)CCc1ccc2ccccc2c1	-	.	-
CCn1c2ccccc2c2cc(NC(=O)CCCN3C(=O)CCC3=O)ccc21	-	3.5µM	.
NC(=O)c1ccccc1OCc1cccc2ccccc12	-	?	-
CCn1nc(C)c(CCN(C)C(=O)Nc2cccc(Cl)c2C)c1C	-	.	-
COc1cc2c(cc1OC)C(c1ccc([N+](=O)[O-])cc1)NC(=O)C2 (stereo not drawn)	.	-	.
CCN(CC)S(=O)(=O)c1ccc(N2CCN(c3ccccc3O)CC2)nc1	-	11µM	?
CC(=O)NC(NC(=S)Nc1ccc(N=Nc2ccccc2)cc1)C(Cl)(Cl)Cl (stereo not drawn)	14.1µM	7.08µM	12.6µM
Oc1ccc(C[C@@H]2CNCCN2CC2(c3ccccc3)CC2)cc1	-	?	-
Fc1ccccc1N=C1NN=C(c2ccccc2)CS1	?	?	-
COC(=O)CNC(c1ccccc1)c1cc(Br)ccc1NC(=O)CNC(=O)OCc1ccccc1 (stereo not drawn)	-	-	?
CNc1ccc(C=O)cc1I	-	.	-
Cc1ccc(C(=O)OCC(=O)NCc2ccc(F)cc2)o1	.	-	.
COc1ccc(-c2cc(=O)c3ccccc3o2)cc1OC	-	.	-
CS(=O)(=O)N(CC(=O)N1CCN(Cc2ccc3c(c2)OCO3)CC1)Cc1ccc(Cl)cc1	.	13µM	.
COc1ccc(CCNC(=O)Cn2c(-c3nonc3N)nc3ccccc32)cc1OC	-	?	-
O=C(COC(=O)c1ccccc1Cl)Nc1ccc2[nH]c(=O)[nH]c2c1	-	?	-
SMILES	Vaccinia Venus	HCV inh	Vaccinia mCherry
Cc1ccc(NC(=O)C2CCN(S(=O)(=O)c3ccc4c(c3)CC(C)N4C(=O)C3CCC3)CC2)nc1 (stereo not drawn)	?	8.91µM	-
CC(C)NC(=S)N1CCN(C/C=C/c2ccccc2)CC1	-	-	-
CCn1cc(CNC(=O)c2ccc3nc(Cc4ccccc4F)oc3c2)cn1	-	11.2µM	-
N=c1oc2c3c4c(cc2cc1C(=O)Nc1ccccc1)CCCN4CCC3	-	7.94µM	-
Cc1nc2ccccc2c2c1CC(C(C)(Cl)Br)O2 (stereo not drawn)	.	3.16µM	.
Cn1cnc2nc(Cl)nc(Cl)c21	?	31.6µM	?
COc1ccc(C(=O)CCC(=O)Nc2ccc(F)cc2F)cc1	-	.	-
CC(=O)c1ccc(OCc2cc(C(=O)N(C)CCOc3ccc(C)cc3)no2)cc1	.	13µM	.
COc1ccc(C(=O)Nc2nnc(S(=O)(=O)N(C)c3ccc(Cl)cc3)s2)cc1OC	-	.	-
CCN1CCN(c2cc(C)c3cc(NC(=O)c4cc(Br)ccc4Cl)ccc3n2)CC1	-	.	-
COc1cccc(CC2(CO)CCCN(Cc3[nH]c4ccc(C)cc4c3C)C2)c1 (stereo not drawn)	?	?	11µM
O=C(OCC(=O)N1CCCc2ccccc21)c1ccc(Cl)nc1	-	-	-
COc1cccc(C(=O)NCCN2CCOCC2)c1	-	-	-
COc1cccc2ccc(CN3CCC4(CC3)c3ccccc3[C@@H](NC(=O)c3ccccc3)[C@@H]4O)nc12	-	.	-
Nc1nc(COC(=O)c2ccc3c(c2)OCCO3)nc(Nc2ccccc2)n1	-	11.2µM	-
CS(=O)(=O)c1ccc(C(=O)Nc2ccccc2N2CCOCC2)c(Cl)c1	-	-	-
COc1ccc(S(=O)(=O)Nc2cccc3c2O[C@H](CN(C)S(=O)(=O)c2cccs2)[C@@H](C)CN([C@H](C)CO)C3=O)cc1	-	-	-
Cc1ccc2nc(C)c3c(c2c1)OC(C(C)(Cl)Br)C3 (stereo not drawn)	-	7.08µM	-
CNc1nc(Cl)nc2ncn(C)c12	-	-	-
O=C(/C=C/c1ccc(Cl)cc1Cl)N1CCN(c2ccc([N+](=O)[O-])c(N3CCOCC3)c2)CC1	-	?	-
CCOc1ccc(-n2c(SCc3ccc(C(=O)OC)o3)nc3c([nH]c4ccccc43)c2=O)cc1	-	.	-
CCOC(=O)C(C(C)=O)C(c1ccc(OC)cc1)C(C(C)=O)C(=O)OCC (stereo not drawn)	-	-	.
CC(C)CCCCCCCCCCCCC(=O)NCC(=O)NC1C(C)OC(Nc2ncnc3nc[nH]c23)C(O)C1O (stereo not drawn)	2µM	1µM	?
O=C(Nc1ccc(-c2n[nH]c(=S)o2)cc1)c1ccccc1Cl	.	-	.
COc1ccc(-c2nc3ccc(NC(=O)COC(C)=O)cc3c(=O)n2Cc2ccccc2)cc1COc1ccc(NC(C)=O)cc1	-	.	-
SMILES	Vaccinia Venus	HCV inh	Vaccinia mCherry
COc1cccc(-n2c(SC)nnc2C2CCN(Cc3cccc(OC)c3O)CC2)c1	-	.	-
COc1ccc(NS(=O)(=O)c2ccc3c(c2)Cc2ccccc2-3)cn1	-	2.8µM	-
O=C(O)CCC(=O)Nc1nnc(C(F)(F)F)s1	?	-	.
Cc1ccc2c(c1)c1c(n2CC(O)CNC(C)(C)C)CCCC1 (stereo not drawn)	-	?	-
CN(C)CCCNC(=O)C(=O)Nc1ccc2c(c1)N(S(=O)(=O)c1cccs1)CCC2	-	8.9µM	-
COc1ccc(NC(=O)CSc2oc(-c3ccco3)nc2S(=O)(=O)c2ccc(Br)cc2)c(OC)c1	-	.	-
COc1ccc(C(=O)c2cnc3ccccc3c2-c2ccccc2)cc1	.	12.6µM	.
Cc1cnc(-n2ncc(C(=O)N(C)Cc3cccc4ncccc34)c2C(C)C)nc1-c1ccc(F)cc1	-	.	-
CC(C(=O)c1ccccc1)[n+]1ccc(Cl)c2ccc(Cl)cc21 (stereo not drawn)	-	.	-
COC(=O)c1c(OCc2cccnc2)cc(=O)n2c1CCN(C(=O)c1cccc(N(C)C)c1)CC2	-	.	-
CCCCSc1nc2sc3c(c2c(=O)n1-c1ccccc1C)CC(C)(C)OC3	-	.	-
CCc1ccccc1NC(=O)Cn1c(-c2nonc2N)nc2ccccc21	-	.	-
CC(C)C(O)c1ccc2c(c1)CN(C(=O)c1ccccc1-n1cccn1)CCO2 (stereo not drawn)	-	.	-
Cc1cccc(C)c1NC(=O)CCCSc1nnc(-c2ccc(F)cc2)n1-c1ccccc1	?	?	-
CN1/C(=C\C(=S)NC(=O)c2cccc(Br)c2)C(C)(C)c2ccccc21	-	11.2µM	-
N=c1nc(-c2ccccc2)n(-c2ccccc2)s1	-	.	-
COc1ccc(Oc2nc(-c3ccccc3)ncc2C(=O)O)cc1	-	-	-

Screens deposited in PubChem BioAssay by National Center for Advancing Translational Sciences (NCATS).
